Data from PubChem BioAssay (NCI).
The panel holds about 83,000 compounds, 20% with a hit somewhere; the sample as a whole holds those more often.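 Growth was measured after 48 h exposure to one concentration of compound in 96-well plates. Values under 10 count as active.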 Values without a mark were called inactive. Calls of active or inactive are those of the source.

Test system: 786-0 renal
Test: NCI-60 one-dose screen, 48 h (100 = growth as untreated, 0 = no growth, -100 = all killed)
Conditions: 10 µM unless noted

Row | Structure (SMILES) | growth
1 | N#Cc1c(N)[nH]c(S)c1C#N | 107%
2 | NC(=Nc1ccccc1)SCCCCSC(N)=Nc1ccccc1 | 79.5%
3 | CN(C)c1cccc2c(S(=O)(=O)N[C@H]3CC[C@H]4[C@@H]5CCc6cc(O)ccc6[C@H]5CC[C@]34C)cccc12 | 34.9%
4 | CCCCCCCCCCCCCCCCCc1nccn1CCO | 62.3%
5 | COC(=O)CCC1=C(C)/C(=C/c2[nH]c(-c3ccc[nH]3)cc2OC)N=C1C | 13.1%
6 | NC(=O)N/N=C/c1ccc(Br)o1 | 105%
7 | COc1ccc(OC)c2c1[nH]c(=O)c1c3ccccc3cn21 | -86.3% (active)
8 | O=C1C(=O)c2ccc(Br)cc2-c2cc(Br)ccc21 | 50.9%
9 | O=c1c(O)cccn1CCCNCCCN(CCCn1cccc(O)c1=O)CCCn1cccc(O)c1=O | 107%
10 | CN(CCOc1ccc(CC2SC(=O)NC2=O)cc1)c1ccccn1 (configuration not stated) | 108%
11 | COc1cccc2c1C(=O)c1c(O)c3c(c(O)c1C2=O)C[C@@](O)(/C(C)=N/NC(=O)c1cccc([N+](=O)[O-])c1)C[C@@H]3OC1CC(N)C(O)C(C)O1 (some centres not stated) | -24.6% (active)
12 | Cc1nnc(Nc2ccc(NC(=O)Nc3ccc(Cl)cc3)cc2)c2ccccc12 | -27.8% (active)
13 | O=C(Nc1ccc(Cl)cc1)Nc1ccc(Nc2nncc3ccccc23)cc1 | 50.4%
14 | OCc1nnn(-c2ccccc2)c1CO | 105%
15 | COc1ccc2c(c1)C(=O)c1c-2c(=O)n(CCCCCCC(=O)NO)c2ccccc12 | -3.09% (active)
16 | O=[N+]([O-])c1ccc(N/N=C\c2ccccc2[N+](=O)[O-])nc1 | 104%
17 | CN1COc2ccc3ccccc3c2C1 | 91%
18 | O=C(Nc1cccc2ccccc12)c1cc2c(cc1Br)OCO2 | 158%
19 | Cc1cc(NC(=O)Nc2cc(Cl)ccc2C)no1 | 102%

Row | Structure (SMILES) | growth
20 | O=C1C[C@@H]2/C(=C(O)\C=C\c3ccccc3)C(=O)C=C[C@@H]2O1 | -46.7% (active)
21 | O=C1/C(=C/c2ccc([N+](=O)[O-])o2)Oc2ccc(Cl)cc21 | -53.7% (active)
22 | c1ccc(N2CCN(c3nncc4ccccc34)CC2)nc1 | 104%
23 | O=C(Nc1ccc(Oc2ccc(NC(=O)Nc3ccc([N+](=O)[O-])cc3)cc2)cc1)Nc1ccc([N+](=O)[O-])cc1 | -1.95% (active)
24 | Cc1cc(C)n(C(=O)c2nn(-c3ccc(Cl)cc3)cc2O)n1 | 95.7%
25 | NC(=O)c1ncn([C@@H]2O[C@H](CO)[C@@H](O)[C@H]2O)n1 | 95.6%
26 | CCCCN(CCCC)CCCOC(=O)c1ccc(N)cc1 | 95.4%
27 | COc1ccc2c(c1)C(=O)/C(=C/c1ccc([N+](=O)[O-])s1)O2 | 28.1%
28 | CCCCCCCCCCCCCCCCCC1=NC(C)(C)CN1CCO | -53.6% (active)
29 | COc1cc([C@@H]2c3cc4c(cc3C(O[C@@H]3O[C@@H]5CO[C@@H](c6cccs6)OC5[C@H](O)[C@H]3O)C3COC(=O)[C@@H]32)OCO4)cc(OC)c1O (some centres not stated) | -40.6% (active)
30 | CC12CCC3C(CCC4CC(=O)/C(=C\O)CC43C)C1CCC(=O)O2 (configuration not stated) | 92.5%
31 | O=C(Nc1ccc(Cl)cc1Cl)Nc1ccc(-c2cccnc2)cc1N1CCC(CO)CC1 | 52.3%
32 | CCN(CC)CCCCNc1c2ccccc2[n+](C)c2c1[nH]c1ccccc12 | -7.1% (active)
33 | Cc1ccc(NC(=O)Nc2ccc(-c3cccnc3)cc2N2CCC(CO)CC2)cc1 | -8.69% (active)
34 | COc1cc(C2CC(c3ccc(C)cc3)=NN2C(C)=O)ccc1Oc1ccnc2cc(Cl)ccc12 (configuration not stated) | 21.9%
35 | C[n+]1c2ccccc2c(NC2CCNCC2)c2[nH]c3ccccc3c21 | 58%
36 | Clc1ccc([C@@H]2C[C@@H]3Cc4cc(Br)c5ccccc5c4N2O3)c(Cl)c1 | 95%
37 | C=C(C)[C@@H]1C[C@H](O)Cc2cc(Cl)cc(Cl)c2N1 | 100%
